Screening results (PubChem)
The sample as a whole holds a higher share of hits than the screen did.
TDP1 cell CPT – qHTS for Inhibitors of human tyrosyl-DNA phosphodiesterase 1 (TDP1): qHTS in cells in presence of CPT | chicken DT40 Tdp1-/-;hTDP1 cells + 20 nM CPT, ATP luminescence, 48 h | Potency, µM (highest dose often 46.2 µM), inactives show at the top dose activity change, negative = growth inhibition, most hits filed as inhibitors | 420,000 compounds, 12% hits | AID 686979, 2013; further: potency means the concentration at half of the fitted maximal effect; nearly all actives have a fitted effect of over 55% in size
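Cell growth measured by CellTiter-Glo luminescence after a minimum 48 h, 37 C compound exposure with 20 nM CPT in Tdp1-knockout DT40 cells stably expressing hTDP1, seeded 400/well; qHTS titration format.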
HT1080 IDH1KD tx – qHTS for induction of synthetic lethality in tumor cells producing 2HG: qHTS for the HT-1080-IDH1KD cell line; Potency, µM (titrated, usually from 46.1 µM), without a hit: top-dose activity, negative = toxicity, hits mostly cytotoxic; 360,000 compounds, 2% hits; HT-1080 IDH1 knockdown viability, ATP luminescence, 48 h; AID 686971, 2013;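 further: potency means the concentration at half of the fitted maximal effect; 0% = DMSO wells and -100% = cell-free medium wells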
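IDH1KD HT-1080 cells, 750/well, RPMI + 5% FBS; compound pinned after 2 h settling; 48 h, 37 °C; CellTiter-Glo luminescence; % activity normalised to DMSO and no-cell wells; curves fitted, classed by r2 and efficacy.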
DT40 TDP1 no CPT – qHTS for Inhibitors of human tyrosyl-DNA phosphodiesterase 1 (TDP1): qHTS in cells in absence of CPT. DT40 Tdp1-/- hTDP1 cells, no CPT, ATP luminescence, 48 h. 420,000 compounds, 15% hits. Potency, µM (top dose mostly 46.2 µM), without a hit: top-dose activity change, negative = growth inhibition, most hits filed as inhibitors. AID 686978, 2013; further: potency means the concentration at half of the fitted maximal effect; nearly all actives have a fitted effect of over 55% in size
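Camptothecin absent (DMSO only). Human TDP1-complemented DT40 knockout cells, 400 cells/well, 37 °C for minimum 48 hr; ATP measured via CellTiter-Glo, 30 min dark incubation, luminescence.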
HT1080NT lethal – qHTS for induction of synthetic lethality in tumor cells producing 2HG: qHTS for the HT-1080-NT fibrosarcoma cell line; HT-1080-NT fibrosarcoma viability, CellTiter-Glo ATP luminescence, 48 h; Potency, µM (doses to about 46.1 µM), for inactives: at the highest dose activity, negative = less viability, most hits filed as cytotoxic; 360,000 compounds, 1.6% hits; AID 686970, 2013;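 further: NT is the 2HG producing partner of a matched IDH1 knockdown line; potency means the concentration at half of the fitted maximal effect; 0% = DMSO-treated cells and -100% = media-only wells without cells; nearly all actives have a fitted effect of over 55% in size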
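Fibrosarcoma NT cells, 750 per well in 5% FBS RPMI, were exposed to compound for 48 hours. Viability: CellTiter-Glo luminescence.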
12-LOX inh – Primary qHTS assay for inhibitors of human arachidonate 12S-lipoxygenase (ALOX12): Round 2 | 580,000 compounds, 1.1% hits | purified 12hLO, xylenol orange hydroperoxide absorbance | AID 1671190, 2021 | Potency, µM (top dose mostly 108 µM), inactives show at the highest dose activity change, negative = inhibition, most hits filed as inhibitors; further: potency means the concentration at half of the fitted maximal effect
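Purified human 12hLO at 150 nM in 25 mM Hepes, 0.01% Triton X-100, pH 7.0, preincubated 15 min at room temperature with compound. Reaction started with 40 uM arachidonic acid, 30 min at room temperature. Hydroperoxide measured by Fe-xylenol orange, 573/405 nm absorbance ratio.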
IL-1B inflam inh – qHTS for Inhibitors of Inflammasome Signaling: IL-1-beta AlphaLISA Primary Screen. THP-1 LPS/ATP IL-1B secretion, AlphaLISA, 16 h; stronger effect = lower value. activity change, % at 57.5 µM. 360,000 compounds, 4.7% hits; in the data active means activity change below about -50%; inconclusive means mostly about -30% to -49%
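THP-1 cells pretreated 1 hr with compounds (up to 57.5 uM final), then stimulated with LPS (250 ng/mL final) plus ATP (1.25 mM final); secreted IL-1B measured by AlphaLISA after 16 hr, decreased signal indicating inhibition.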
* marks the source's active call; other numbers are inactive results; i = inactive; u = inconclusive; x = no result given; ! = not active in a repeat; [ ] = another dose, or the depositor's remark. Unless noted, the call rests on the fitted dose curve; in most records, active means well fitted curve in the direction sought with a large enough effect; inconclusive means small, poorly fitted or top-dose-only effect, or another doubt; inactive means no such curve, though single readings can be large; an effect the other way counts as inactive or inconclusive. Unless noted, on the % scale 0 is the no-effect control and ±100 the full control effect.

SMILES	TDP1 cell CPT	HT1080 IDH1KD tx	DT40 TDP1 no CPT	HT1080NT lethal	12-LOX inh	IL-1B inflam inh
COc1cccc(C(=O)NC(=S)Nc2ccccc2N2CCCC2)c1	23µM*	-1%	u	-13%	u	2
Cc1ccn2c(NC3CCCCC3)c(C)nc2c1	u	u	-14%	u	-25%	-5
CC(C)NC(=O)CSc1nnc(-c2c[nH]c3ccccc23)o1	x	x	x	x	0%	x
COc1ccccc1CCn1c(=O)c(-c2ccc(Cl)cc2)nc2cncnc21	u	x	u	x	230%	x
CC(C)C[C@@H]1O[C@H](CCc2ccccc2)CC2=C1C(=O)OC(C)(C)O2	u	23µM*	u	u	-5%	0
Cc1cc(/C=C2\SC(=S)N(C)C2=O)c(C)n1-c1cccc(O)c1	23µM*	-8%	u	-11%	u	0
COc1cc(/C=C(\C#N)c2nc3ccccc3s2)cc([N+](=O)[O-])c1O	u	-12%	16µM*	-17%	u	92
O=C(NC1CCCCC1)c1cc2cc(Cl)ccc2[nH]1	x	x	x	x	-17%	x
CCCn1c(=O)c2sccc2n2c(CCCC(=O)Nc3ccc(Oc4ccc(Cl)cc4)cc3)nnc12	16µM*	x	16µM*	x	-24%	x
COCCOC(=O)c1c(-c2ccccc2)c(-c2ccccc2)nn(C)c1=O	u	x	21µM*	x	-19%	x
COc1ccccc1N1CCN(CCCNC(=O)c2nnc(Cc3c(F)cccc3Cl)o2)CC1	-26%	x	u	x	-18%	x
CCOC(=O)c1cc(-c2ccccc2)n(CCC(=O)NC2CCCCC2)c1C	u	x	13µM*	x	-11%	x
CC(=O)N1CCCC2(CN[S+](=O)([O-])c3cccnc3O2)C1 (stereo not given)	x	x	x	x	5%[6.33 µM]	x
Nc1c2c(nc3ccccc13)CSCC2	7%	7%	u	-3%	0%	-10
CCCCNC(=O)C1(C)CCCCN1C(=O)c1ccc2c(c1)C(C)(C)CCC2(C)C (stereo not given)	3.7µM*	u	2.1µM*	u	-3%	-5
CN(C)c1ccc(-c2nnnn2[C@H]2CO[C@H]3[C@@H]2OC[C@@H]3NC(=O)Nc2ccc(Oc3ccccc3)cc2)cc1	x	x	x	x	-8%	x
COc1ccc(Nc2nc(-c3ccc(OC)cc3)cs2)cc1	-3%	-3%	-14%	-11%	-24%	u
CC(=O)c1c(O)c(C)c(O)c2c1OC1=CC(=O)C(C(C)=O)C(=O)[C@@]12C (stereo not given in full)	18µM*!	-6%	u	-2%	u	3
Cc1cccc(N2CCN(C(=O)C3CCCN(S(=O)(=O)c4ccc5c(c4)oc(=O)n5C)C3)CC2)c1C (stereo not given)	7.3µM*	x	3.7µM*	x	-2%	x
CCCCc1ccc(Nc2cc(C)nc(-n3nc(C)cc3C)n2)cc1	4.6µM*	x	5.2µM*	x	-14%	x
O=C(c1ccc(F)c(F)c1)N1CCC2(CC1)N=C(c1cccc(Br)c1)NO2	x	x	x	x	-6%	x
CC(C)Oc1cc(F)ccc1-c1cc(C(=O)Nc2cccc(C(F)(F)F)c2)[nH]n1	16µM*	u	u	16µM*	-3%	-22
O=C1CCC[C@@H]2[C@@H](Cc3ccccc3)[C@@H](Nc3ccccc3)C[C@@H]3CCN1[C@@H]32	u	x	11µM*	x	x	x
